From PubChem
In the library only some 21% were active in any assay of this set; here they are far more common.
NS1 function inh: blocks influenza NS1 protein function; 270,000 compounds, 0.4% hits; Potency, µM (series often up to 46.1 µM); calls by dose curve; note: actives are rising curves; nearly all actives have a fitted effect of over 50% in size
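A cell-based growth assay was used: compounds that relieve NS1-induced slow growth of budding yeast raise OD600. Assay medium was yeast nitrogen base with ammonium sulphate and -URA supplement, pH 6.0, with 2% galactose.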
CHX counter: counter-screen for Shiga toxin inhibitors: cycloheximide protein synthesis inhibition. 300,000 compounds, 12% hits. cell reporter, cycloheximide protein synthesis inhibition counterscreen. max response, %; in the data active = max response mostly above about 13%, no sharp cut-off; inactive = mostly below about 14%; note: read at 38.3 µM for the half of the compounds with a filed dose
Pf growth 96h: inhibits malaria parasite growth, 96 h | P. falciparum luciferase reporter growth, 96 h | Potency, µM (series often up to 28.7 µM), hits mostly inhibitors | 320,000 compounds, 6.9% hits | AID 504834
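Plates of compound plus infected erythrocytes (2% hematocrit, 0.05% parasitemia final) incubate 96 hours, 37 C, 5% CO2. Detection reagent added; reduced luminescence from the parasites' luciferase reporter flags inhibition.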
Shiga toxin inh: Shiga toxin inhibition | 290,000 compounds, 9.2% hits | inhibition, % at 38.7 µM | Vero cells, Shiga toxin protein synthesis inhibition reporter; in the data active = inhibition mostly above about 28%, no sharp cut-off; inactive = mostly below about 43%
SARS PLP yeast: blocks SARS-CoV papain-like protease in a yeast assay; S. cerevisiae expressing SARS-CoV PLpro, growth rescue; Potency, µM (titrated, usually from 32.9 µM), usual class: activators; 330,000 compounds, 0.19% hits; AID 485353; calls by dose curve; note: nearly all actives have a fitted effect of over 55% in size
Pf growth 48h: inhibits P. falciparum growth in the first generation, 48 h. 310,000 compounds, 5.9% hits. Potency, µM (highest dose often 28.7 µM), usual class: inhibitors. P. falciparum luciferase growth in erythrocytes, 48 h
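Luciferase-expressing parasites in RBCs, 2% Hct / 0.1% parasitemia final; RPMI 1640 + 0.5% Albumax; 37 C, 5% CO2, one generation; luminescence read-out, lower signal = inhibition.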
A number is an active result; - = inactive; ? = inconclusive; . = no result given; ! = not confirmed by another sample; [ ] = remark or other dose. Unless noted, calls come from the whole dose curve; as a rule, active = well fitted inhibition curve with a large enough effect; inconclusive = small, poorly fitted or top-dose-only effect, or another doubt; inactive = no such curve, though single readings can be large or run the other way.

SMILES	NS1 function inh	CHX counter	Pf growth 96h	Shiga toxin inh	SARS PLP yeast	Pf growth 48h
COC(=O)C1=CO[C@@H](O[C@@H]2O[C@H](CO)[C@@H](O)[C@H](O)[C@H]2O)C2C1C=C[C@@]2(O)CO (stereo partly specified)	.	.	.	.	-	.
COc1ccc(CN(C(=O)Cc2cccs2)C(C(=O)NC2CCCC2)c2ccncc2)cc1 (stereo unspecified)	-	-	14.7µM	-	-	?
NS(=O)(=O)c1ccc(N/N=C/c2cn(-c3ccccc3)nc2-c2ccccc2)c([N+](=O)[O-])c1	-	-	?	-	-	4.1µM
COc1ccc(C(=O)NC(=S)Nc2ccc(CN3CCOCC3)cc2)cc1	-	-	?	47	-	-
COc1ccc(OC)c(-c2nc(C(=O)NCCCN3CCOCC3)cc3c2[nH]c2ccccc23)c1	-	-	2.9µM	-	?	2.3µM
COC(=O)c1ccc2c(=O)n(CCCN3CCCC3=O)c(=S)[nH]c2c1	-	-	-	-	-	11.7µM
COC(=O)c1ccccc1NC(=O)C(C)NS(=O)(=O)c1ccc(OC)cc1 (stereo unspecified)	-	-	.	-	-	1.31µM
Cc1[nH]c2ccc(C(=O)OCC(=O)Nc3cccc(S(N)(=O)=O)c3)cc2c1C	.	.	-	.	-	-
Cc1ccccc1-c1cc(C(=O)NCc2cccc(C(F)(F)F)c2)nn1CC1CC(c2cccc([N+](=O)[O-])c2)=NO1 (stereo unspecified)	.	.	6.6µM	.	-	3.7µM
Cc1cccc(OCC(=O)Nc2nc3ccc([N+](=O)[O-])cc3s2)c1	-	-	-	-	-	-
Cc1c(C)c2ccc(OCC(=O)N3CCOCC3)c(C)c2oc1=O	.	20	-	-	-	-
O=C1CCN(C(=O)/C=C/c2ccccc2)c2ccccc21	-	28.0	?	41.2	-	-
CCOc1ccc(-c2cc(C(=O)OC)[nH]n2)cc1	-	42.6	-	89.1	-	-
COc1ccccc1CNC(=O)c1ccc2c(=O)n(CCCN3CCCC3=O)c(=S)[nH]c2c1	.	-	14.7µM	-	-	?
O=C(CN1CCCCC1)Nc1nc(-c2ccccc2)cs1	-	34.6	-	35.0	-	.
CN(Cc1cn(-c2ccccc2)nc1-c1ccc2c(c1)OCO2)Cc1nccn1C	-	-	-	-	-	12µM
Cn1c(-c2ccc(F)cc2)cnc1SCC(=O)N1CCCc2ccccc21	-	-	?	-	-	-
O=C(NN=C1CCCCC1)c1ccccc1-n1cccc1	-	-	-	-	-	-
Cc1ccc(-c2csc(NC(=O)CN3CCOCC3)n2)cc1C	-	21.4	-	-	-	-
Cc1ccc(O)c(-n2nc3ccccc3n2)c1	-	44.0	?	90.3	-	-
COCCCn1c(SCc2cccc(C(F)(F)F)c2)nc2cc(OC)c(OC)cc2c1=N	-	-	?	-	-	?
COc1ccccc1OCC#CCN1CCCCCC1	-	-	-[1.15 µM]	-	-	-
Oc1ccc(Cl)cc1-c1cc(-c2ccccc2)n[nH]1	-	17.6	-	-	-	7.38µM
O=C(/C=C/c1ccccc1)NC(=S)Nc1ccc2c3c(cccc13)CC2	-	-	-	-	-	-
CCN(CC)C(=O)COc1ccc(/C(C)=N/NC(=O)c2ccccc2O)cc1	-	28	-	-	-	-
SMILES	NS1 function inh	CHX counter	Pf growth 96h	Shiga toxin inh	SARS PLP yeast	Pf growth 48h
COc1ccc(CCNC(=O)c2nc(-c3cccs3)no2)cc1OC	.	-	-	-	-	-
Cc1ccccc1OC1CCN(C(=O)c2cc(COc3ccccc3)on2)CC1	-	-	?	-	-	-
CC(C)c1cc(=O)oc2c3c4c(cc12)CCCN4CCC3	?	-	-	-	-	12µM
CCN(CC)C(=O)c1cc2c(=O)n3cccc(C)c3nc2s1	-	26.5	-	-	-	-
O=C(NNC(=O)c1cccs1)c1ccc2ccccc2c1	-	29.4	1.65µM	50.7	-	-
O=C1N=c2ccccc2=C1c1sc(Nc2cccc(O)c2)nc1O	-	44	?	48	-	-
COc1ccccc1NC(=O)CSc1nnc(-c2ccc(NC(C)=O)cc2)n1C	-	-	?	-	-	-
S=C(Nc1ccc(Cl)cc1)c1sc(N2CCCCC2)nc1N1CCOCC1	-	-	-	-	-	-
O=C(Nc1cc(-c2ccccc2)[nH]n1)c1ccc(Cl)cc1	-	51	-	88	-	-
COc1ccccc1/C=N/OCc1cc(C(C)=O)ccc1OC	-	-	-	-	-	-
CC[C@@]12C(=O)N(c3cccc(C)c3)C(=O)N1[C@H](c1ccc(OC)cc1)[C@@H]1C(=O)N(C(C)(C)C)C(=O)[C@@H]12	-	-	?	-	-	?
CCOc1ccc(NC(=O)C(C)Sc2nccn2C)cc1 (stereo unspecified)	-	16.9	-	-	-	-
COc1ccccc1-n1cc(C(=O)NCC(=O)N2CCN(c3ccccc3)CC2)c2ccccc2c1=O	-	30	-	50	-	-
O=C(CN(C(=O)CCC(=O)Nc1nccs1)c1ccccc1F)NCCc1ccccc1	-	-	?	-	-	-
OC1CCN(c2c3c(nc4cc(-c5ccc(Cl)cc5)nn24)CCC3)CC1	-	-	-	-	-	-
c1ccc(-c2cc(N3CCCCC3)ncn2)cc1	-	40.8	.	62.4	-	-
O=S(=O)(Nc1cccc(S(=O)(=O)N2CCCC2)c1)c1ccccc1F	.	.	.	.	-	.
COc1cccc(-c2cc(C(=O)N3CCN(C(=O)c4ccco4)CC3)[nH]n2)c1	-	-	?	-	-	?
Cc1ccc(NC(=O)COc2ccc(Br)cc2C)cc1	-	69.8	-	91.2	-	-
O=C(Cc1c(Cl)cccc1Cl)OCC(=O)N1CCOCC1	.	.	.	.	-	.
CC1Cc2ccccc2N1C(=O)c1ccc(F)c(S(=O)(=O)N2CCOCC2)c1 (stereo unspecified)	.	.	.	.	-	.
CC(C)NS(=O)(=O)c1ccc(CCC(=O)Nc2ccc3c(c2)OCO3)cc1	-	-	?	-	-	.
Cc1cccc(C(=O)Nc2nnc(Cc3ccccc3)s2)c1	-	9.3	10µM	-	-	?
COC(=O)[C@@H]1C(O)[C@@H](C(=O)OC)[C@H](C)N(C)[C@@H]1C (stereo partly specified)	-	.	.	.	.	.
CCOC(=O)c1sc(=S)n(-c2cccc(C(F)(F)F)c2)c1SC	-	-	?	-	-	?
N#C/C(=N\Nc1ccc([N+](=O)[O-])cc1)C(=N)N1CCOCC1	-	45.8	-	68.8	-	-
CN(CC(=O)NCc1ccccc1Cl)S(=O)(=O)c1cccs1	-	15	-	-	-	-
CC(C)(C)c1csc(NC(=O)Cn2cnc3ccccc3c2=O)n1	-	-	-	-	-	-
CCN1CCN(c2cc(C)c3cc(NC(=O)c4ccncc4)ccc3n2)CC1	-	-	-	-	-	.
CCN(CC)S(=O)(=O)c1ccc(C(=O)N2CCN(c3ncccn3)CC2)cc1	-	-	-	-	-	-
